Shown are actives, neighbours in structure and some others; about 3.7% of the full set was active somewhere.
TCR activator: activates T cell receptor signaling; Potency, µM (top dose mostly 9.22 µM), for the others: at the top dose activation of IL-2 secretion, actives largely listed as activators; primary human leukocytes, anti-CD3, IL-2 HTRF, 48 h; 330,000 tested, under 10 active; note: % of control where 0% means no effect
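Activity was scored as IL-2 release from primary human leukocytes given only a TCR signal (a-CD3 beads) plus compound for 48 hr. Detection used a two-antibody HTRF format read at 665nm.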
WRN helicase inh: WRN helicase (human) inhibition. Q14191. Potency, µM (doses to about 114 µM), inactives show at the top dose activity change, negative = inhibition, most hits filed as inhibitors. WRN helicase unwinding, fluorescent forked duplex, kinetic. 0.46% of 360,000 active. AID 651768; note: potency is the fitted concentration of half-maximal effect; % is set by controls: 0 for no effect and ±100 for the full control effect; nearly all actives have a fitted effect of over 55% in size
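WRN at 20 nM final preincubated with compound 15 min at room temperature; reaction started with 100 nM fluorophore/quencher forked duplex oligonucleotide and 2 mM ATP final. Unwinding followed kinetically by red fluorescence (ex 525, em 598 nm).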
VDR inh: inhibitors of human vitamin D receptor. VDR-SRC2-3 peptide fluorescence polarization, 2 h. Potency, µM, for the others: max response, negative = inhibition, hits mostly inhibitors. AID 504847. 0.93% of 400,000 active; note: potency is the fitted concentration of half-maximal effect; % is set by controls: 0 for no effect and ±100 for the full control effect
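Measured by FP: displacement of SRC2-3 coactivator peptide from VDR by library compounds, following a two-hour ambient incubation.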
FEN1 inh: human FEN1 inhibition; P39748; Recombinant FEN1 flap cleavage, fluorescence, 15 min; Potency, µM (highest dose often 114 µM), inactives show at the highest dose activity change, negative = inhibition, most hits filed as inhibitors; 0.35% of 390,000 active; note: potency is the fitted concentration of half-maximal effect; % is set by controls: 0 for no effect and ±100 for the full control effect; nearly all actives have a fitted effect of over 65% in size
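Recombinant FEN1 (10 nM) was preincubated with pin-transferred compounds for 15 min at room temperature, then flap DNA substrate (50 nM final) was added. Plates were read at 0 and 15 min, and normalized concentration–response data were fitted to a four-parameter Hill equation.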
PLK1 PBD block: inhibitors of human PLK1 polo-box domain binding; Potency, µM, for the others: max response, negative = inhibition, most hits filed as inhibitors; Plk1 PBD binding of FITC phosphopeptide, fluorescence polarization; 2.8% of 360,000 active; note: potency is the fitted concentration of half-maximal effect; series mostly up to about 57 µM; % is set by controls: 0 for no effect and ±100 for the full control effect; nearly all actives have a fitted effect of over 65% in size
PI5P4K alpha inh: PI5P4K alpha (human) kinase inhibition; P48426; PI5P4Kalpha enzyme, ADP-Glo luminescence, 60 min; active compounds read low; max response, %; 1.2% of 330,000 active; AID 652105; active = max response of -50% or lower; inconclusive = between -30% and -50%; inactive = -30% or higher; note: value at the top dose of about 77 µM; % is set by controls: 0 for no effect and ±100 for the full control effect
Target sequence (P48426 whole entry, looked up): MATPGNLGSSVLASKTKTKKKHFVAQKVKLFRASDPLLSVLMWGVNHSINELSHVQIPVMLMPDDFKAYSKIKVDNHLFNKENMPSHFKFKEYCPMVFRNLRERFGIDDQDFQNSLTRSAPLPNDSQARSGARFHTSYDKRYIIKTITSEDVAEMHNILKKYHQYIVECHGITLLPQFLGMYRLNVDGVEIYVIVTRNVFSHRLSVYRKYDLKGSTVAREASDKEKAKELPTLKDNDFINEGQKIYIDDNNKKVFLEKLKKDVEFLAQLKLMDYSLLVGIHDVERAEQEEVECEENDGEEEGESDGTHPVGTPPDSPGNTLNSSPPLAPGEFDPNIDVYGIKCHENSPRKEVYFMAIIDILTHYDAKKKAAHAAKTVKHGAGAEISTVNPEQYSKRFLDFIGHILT
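Single end-point luminescence (ADP-Glo) quantified ADP from PI5P4Kalpha turnover; ATP 5 microM final, 1 h at RT, 0.1% CHAPS and 0.28 mM EGTA in HEPES pH 7.4.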
TbPYK confirm: confirmation of Trypanosoma brucei pyruvate kinase inhibitors; shares compounds with PLK1 PBD block; recombinant TbPYK, Kinase-Glo ATP luminescence; Potency, µM (series often up to 76.9 µM), for the others: at the top dose activity change, negative = inhibition, hits mostly inhibitors; 67% of 890 active; AID 720569; note: potency is the fitted concentration of half-maximal effect; % is set by controls: 0 for no effect and ±100 for the full control effect; nearly all actives have a fitted effect of over 70% in size
TbPYK ADP-Glo: inhibits T. brucei pyruvate kinase in orthogonal ADP-Glo assay. shares compounds with PLK1 PBD block. recombinant TbPYK, ADP-Glo luminescence, 60 min. Potency, µM (series often up to 76.9 µM), for inactives: at the highest dose activity change, negative = inhibition, most hits filed as inhibitors. 62% of 890 active; note: potency is the fitted concentration of half-maximal effect; % is set by controls: 0 for no effect and ±100 for the full control effect; nearly all actives have a fitted effect of over 75% in size
Numbers without * were called inactive; u = inconclusive; x = not tested or not shown; [ ] = remark or other dose. Unless noted, calls come from the whole dose curve; as a rule, active = well fitted curve in the direction sought with a large enough effect; inconclusive = small, poorly fitted or top-dose-only effect, or another doubt; inactive = no such curve, though single readings can be large; an effect the other way counts as inactive or inconclusive.

SMILES	TCR activator	WRN helicase inh	VDR inh	FEN1 inh	PLK1 PBD block	PI5P4K alpha inh	TbPYK confirm	TbPYK ADP-Glo
CCCCc1nc2ccccc2c(=O)n1-c1cccc(OC)c1	x	x	-9%	u	x	x	x	x
COc1ccccc1NS(=O)(=O)c1cc(NC(=O)c2ccc(Cl)nc2)ccc1N1CCCC1	-1%	u	u	13%	4.7µM*	u	4.5µM*	6.3µM*
N#CCCn1cc(C(=O)NCc2ccccc2)c(-c2ccccc2)n1	-1%	-7%	10%	-3%	-8%	7	x	x
COc1cccc(N2C(=O)/C(=C/c3ccc(C)o3)C(=O)NC2=S)c1	8%	u	u	u	2.7µM*	-59*	16µM*	28µM*
COc1ccc(N2C(=O)/C(=C/c3cccs3)C(=O)NC2=S)cc1	-3%	45µM*	-2%	-4%	2.1µM*	-96*	16µM*	25µM*
Cc1cc(-n2c(/C=C/c3cccs3)nc3ccccc3c2=O)ccc1Br	x	x	6%	-1%	x	x	x	x
Cc1ccc(/C=C2\C(=O)NC(=S)N(c3ccc(F)cc3)C2=O)o1	x	u	-6%	u	3.8µM*	-59*	16µM*	20µM*
C=C1[C@@H](C)[C@H]2[C@H](Cc3ccccc3)NC(=O)[C@]23[C@H](OC(C)=O)/C=C/[C@](C)(O)C(=O)[C@@H](C)C/C=C/[C@H]3[C@@H]1O	x	x	-22%	x	x	x	x	x
COc1cc(C(=O)Nc2ccc(Br)cc2C(=O)c2ccccc2Cl)cc(OC)c1OC	9%[46.1 µM]	7%	-12%	1%	-12%	24	x	x
C/C(=C\[C@@H](N)C(=O)O)CP(=O)(O)O	x	x	-5%	x	x	x	x	x
CC(C)c1c(CN(C)[C@@H](C)Cc2ccccc2)n(C)n(-c2ccccc2)c1=O	x	x	-2%	x	x	x	x	x
COc1ccc(N2C(=O)/C(=C/c3ccc(N(C)C)o3)C(=O)NC2=S)cc1	6%	-5%	0%	14%	106%	0	u	u
CCN(CC)c1ccc(C=C2C(=O)N(C)C(=S)N(C)C2=O)o1	-5%[46.1 µM]	-10%[11.6 µM]	-6%	-6%	35%	-27	x	x
N#CCCn1cc(C=C2C(=O)NC(=O)NC2=O)c(-c2ccccc2)n1	7%	-10%	-39%	-24%	2.7µM*	-19	16µM*	32µM*
O=C1NC(=O)N(c2ccc3c(c2)OCO3)C(=O)/C1=C/c1ccc(N2CCCCC2)o1	0%	-5%	-7%	7%	102%	-9	x	x

Compound activity (PubChem)
